Assay results from PubChem BioAssay.
Several values for one entry are separate records, joined by “and”; a condition that tells them apart may be missing. Identical values can stand only once. Activity calls are given as the source filed them.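 The calls were made as follows, unless noted: active = compounds whose cell count with miR-34 switched on is under 0.7 times the count with it off; inactive = the rest.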

How the values were obtained:
[1] = tested on: Aerobactin synthetase IucA (Klebsiella pneumoniae); assay: IucA aerobactin synthetase inhibitors, biochemical, Tocris library, absorbance (AID 1345561; call rule not given here;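 also: 100% = enzyme without compound and 0% = no enzyme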); details: purified IucA enzyme assay, absorbance (OD) read-out; stronger effect = lower value;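 tested at 8 µM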
[2] = sensitizers of A549 cells to miR-34 induction, primary screen, imaging, A549 dox-inducible miR-34, nuclei and caspase counts (AID 1347080); details: A549 miR-34 inducible, Hoechst nuclei count, 48 h
[3] = viability rescue of complex I mutant cybrids, primary screen, cell-based, galactose medium, ATP luminescence (AID 1645843;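 active = z-score of at least 1.8 in each of two replicates, scored against plate mean and spread of sample wells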;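 also: positive z means more ATP and so rescue of galactose-driven cybrid death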); details: complex I mutant cybrid cells, 72 h, stronger effect = higher value
[4] = stronger effect = lower value, cell number ratio, induced over uninduced
[5] = measured here: relative caspase fold change +Dox/-Dox
[6] = measured here: total cells with miR-34 induction, stronger effect = lower value
[7] = measured here: total cells without miR-34 induction

Structure (SMILES) | remaining activity [1] | fold change [2, 4] | fold change [2, 5] | cell count [2, 6] | cell count [2, 7] | z-score [3]
CCCCc1nc2ccn(CC(=O)N(C)C)c(=O)c2n1Cc1ccc(-c2ccccc2-c2nn[nH]n2)cc1 | 111% (inactive) | 1.01 (inactive) | 0.927 | 8240 | 8192 | -0.18 (inactive)
COc1cc(/C=C/c2ccc(OC)cc2OC)cc(OC)c1 | 117% (inactive) | 0.956 (inactive) and 0.973 (inactive) | 1.53 and 0.719 | 1820 and 3000 | 1910 and 3090 | -0.41 (inactive)
Nc1nc(NCCc2ccc(O)cc2)nc2nc(-c3ccco3)nn12 | 109% (inactive) | 0.809 (inactive) | 1.15 | 6780 | 8380 | -0.54 (inactive)
CC(=O)OCCNC(=O)c1cccnc1 | 106% (inactive) | 0.936 (inactive) | 0.614 | 9480 | 10100 | 0.15 (inactive)
CCN(CC)c1ccc(/C=N/NC(=O)c2ccc(O)cc2)cc1 | 100% (inactive) | 0.945 (inactive) | 1.02 | 5490 | 5810 | 0.055 (inactive)
NCCCCCc1cnc[nH]1 | 118% (inactive) | 0.92 (inactive) | 0.639 | 9140 | 9930 | -0.155 (inactive)
COC(=O)Nc1ccc2[nH]cc(CCNC(C)=O)c2c1 | 121% (inactive) | 0.99 (inactive) | 0.823 | 8200 | 8280 | -0.205 (inactive)
NC(=NCCc1ccc(I)cc1)SCCCC1CNCN1 (configuration not stated) | 98% (inactive) | 1.01 (inactive) | 0.754 | 6720 | 6680 | -0.645 (inactive)
O=C(Nc1ccc([N+](=O)[O-])cc1O)Nc1ccccc1Br | 105% (inactive) | 1.13 (inactive) and 1.09 (inactive) | 1.05 and 1.85 | 5450 and 2460 | 4830 and 2250 | -0.58 (inactive)
CC(=O)N1CCN(C)CC1 | 118% (inactive) | 0.971 (inactive) | 0.837 | 8470 | 8720 | 0.29 (inactive)
CCc1cc2c(c(CC)n1)CCC(=O)N2Cc1ccc(-c2ccccc2-c2nn[nH]n2)cc1 | 89.1% (inactive) | 0.902 (inactive) | 0.831 | 8410 | 9320 | 1.93 (inactive)
COc1ccccc1N1CCN(CCCCN2C(=O)CCC2=O)CC1 | 103% (inactive) | 0.855 (inactive) | 0.698 | 8300 | 9700 | -0.25 (inactive)
CC1=C(C(=O)OCCN(Cc2ccccc2)c2ccccc2)C(c2cccc([N+](=O)[O-])c2)C(P2(=O)OCC(C)(C)CO2)=C(C)N1 (configuration not stated) | 131% (inactive) | 0.992 (inactive) | 1.07 | 4790 | 4830 | -0.9 (inactive)
N=C(CC(O)COc1ccccc1-c1ccccc1)N1CCCCC1 (configuration not stated) | 113% (inactive) | 0.933 (inactive) | 0.891 | 6170 | 6610 | -0.28 (inactive)
Cc1nc2ccc(NC(=O)Nc3ccnc4cccnc34)cc2o1 | 111% (inactive) | 0.867 (inactive) | 0.84 | 7250 | 8360 | 1.19 (inactive)
COC(=O)C1=C(C)NC(C)=C(C(=O)OCCCN2CCC(c3ccccc3)(c3ccccc3)CC2)[C@@H]1c1cccc([N+](=O)[O-])c1 | 109% (inactive) | 1.06 (inactive) | 1.28 | 310 | 292 | -0.83 (inactive)
Oc1ccc(-c2c(-c3ccccc3)nn3c(C(F)(F)F)cc(C(F)(F)F)nc23)cc1 | 95% (inactive) | 0.915 (inactive) | 2.74 | 8170 | 8930 | 0.225 (inactive)
O=C(Nc1cccc2cccnc12)c1ccc(N2C(=O)[C@@H]3[C@H](C2=O)[C@@H]2C=C[C@H]3C2)cc1 | 115% (inactive) | 1 (inactive) | 0.754 | 6560 | 6550 | -0.025 (inactive)
COc1cc2c(cc1OC)-c1cc3nc4ccccc4nc3n1C(C)(C)C2 | 119% (inactive) | 1.11 (inactive) | 0.782 | 4000 | 3590 | -0.79 (inactive)
COc1ccc([C@H]2CNC(=O)C2)cc1OC1CCCC1 | 113% (inactive) | 0.966 (inactive) | 0.702 | 9600 | 9950 | -0.255 (inactive)
O=C(c1ccc2c(c1)OCO2)N1CCCCC1 | 118% (inactive) | 0.987 (inactive) | 0.905 | 9020 | 9140 | -0.205 (inactive)
c1cc2c3c(c1)c1c(n3CCNC2)CCCC1 | 120% (inactive) | 0.921 (inactive) | 1.32 | 7680 | 8340 | -0.505 (inactive)
C[C@@H]1C(=O)OC2[C@H](O)C34[C@H]5C[C@@H](C(C)(C)C)[C@]36[C@@H](OC(=O)[C@@H]6O)O[C@@]4(C(=O)O5)[C@]21O (some centres not stated) | 112% (inactive) | 0.923 (inactive) | 0.53 | 8430 | 9140 | -0.225 (inactive)
C[C@@H]1O[C@@]2(CS1)CN1CCC2CC1 (racemic) | 111% (inactive) | 0.892 (inactive) | 1.88 | 8540 | 9570 | 0.375 (inactive)

Structure (SMILES) | remaining activity [1] | fold change [2, 4] | fold change [2, 5] | cell count [2, 6] | cell count [2, 7] | z-score [3]
Cn1ccc2cc(NC(=O)Nc3cccnc3)ccc21 | 111% (inactive) | 0.984 (inactive) | 0.852 | 8400 | 8540 | 0.405 (inactive)
c1ccc(N2CCN(CCCOc3ccc4c(c3)OCO4)CC2)cc1 | 103% (inactive) | 0.912 (inactive) | 0.762 | 8370 | 9180 | 0.385 (inactive)
O=C1C(c2ccccn2)=[N+]([O-])c2ccccc21 | 123% (inactive) | 0.941 (inactive) | 0.616 | 8260 | 8780 | -0.62 (inactive)
CSc1ccc([C@H]2CN3CCC[C@H]3c3ccccc32)cc1 | 123% (inactive) | 0.927 (inactive) | 1.33 | 7680 | 8280 | -0.51 (inactive)
CC1(C)CC(=O)C(C2C3=C(CC(C)(C)CC3=O)Oc3ccccc32)C(=O)C1 (configuration not stated) | 120% (inactive) | 0.884 (inactive) | 0.511 | 9160 | 10400 | -0.35 (inactive)
CN(CCc1ccc(Cl)c(Cl)c1)CC(O)COc1ccc(NS(C)(=O)=O)cc1 (configuration not stated) | 107% (inactive) | 0.951 (inactive) and 0.956 (inactive) | 1.56 and 0.961 | 4180 and 6530 | 4390 and 6830 | 0.67 (inactive)
COc1cc(Br)c(S(=O)(=O)Nc2ccc(Cl)c(O[C@@H]3CCN(C)C3)c2)cc1OC | 112% (inactive) | 0.925 (inactive) | 1.74 | 5240 | 5660 | -0.645 (inactive)
COc1ccccc1N1CCN(CCn2c(=O)[nH]c3c([nH]c4ccccc43)c2=O)CC1 | 108% (inactive) | 0.88 (inactive) | 0.64 | 8910 | 10100 | 1.92 (active)
Cc1c[nH]c(=O)n(CCCN2CCN(c3ccccc3OCC(F)(F)F)CC2)c1=O | 126% (inactive) | 0.952 (inactive) | 0.729 | 10000 | 10500 | -0.38 (inactive)
NC(=O)CCCCn1ccc(NC(N)=NCC(F)(F)F)n1 | 98.2% (inactive) | 0.945 (inactive) | 0.965 | 8750 | 9250 | 1.19 (inactive)
CCCCCS(=O)(=O)CCCCCCCCCCn1c(-c2ccc(O)cc2)c(C)c2cc(O)ccc21 | 96.6% (inactive) | 1.01 (inactive) | 0.732 | 1420 | 1410 | -0.685 (inactive)
CC(C)N1CCN(c2ccc(C(=O)c3c(-c4ccc(O)cc4)sc4cc(O)ccc34)cc2)CC1 | 105% (inactive) | 0.989 (inactive) | 1.64 | 6900 | 6980 | -0.43 (inactive)
CCCC[P+](CCCC)(CCCC)Cc1ccc(NC(=O)[C@@H](Cc2ccc3ccccc3c2)NC(=NC2CCCCC2)NC2CCCCC2)cc1 | 117% (inactive) | 1.01 (inactive) | 1.13 | 2940 | 2900 | -0.83 (inactive)
COc1ccc2[nH]c(-c3ccccc3)c(CCNC(C)=O)c2c1 | 99.3% (inactive) | 0.991 (inactive) | 0.88 | 7770 | 7840 | -0.185 (inactive)
OC(CN1CCNCC1)Cn1c2ccc(Br)cc2c2cc(Br)ccc21 (configuration not stated) | 103% (inactive) | 1.43 (inactive) | 0.602 | 284 | 198 | -0.705 (inactive)
COC(=O)/C=C/c1cccc(N(Cc2ccc(-c3ccc(N(C)C)cc3)cc2)C(=O)C2CCCCC2)c1 | 97.3% (inactive) | 0.926 (inactive) | 1.8 | 7630 | 8240 | 0.225 (inactive)
NC(C(=O)O)c1cc(O)ccc1Cl (configuration not stated) | 120% (inactive) | 1.01 (inactive) | 0.855 | 9170 | 9110 | 4.21 (active)
CS(=O)(=O)Nc1c(O)ccc2c1CCCC2C1=NCCN1 (configuration not stated) | 114% (inactive) | 1 (inactive) | 0.792 | 9080 | 9050 | -0.21 (inactive)
CO[C@@H]1[C@H](O)[C@@H](CO)O[C@H]1n1cnc2c(NC3CCCCC3)ncnc21 | 99.6% (inactive) | 0.954 (inactive) | 1.32 | 8920 | 9350 | 0.065 (inactive)
CN1CCN(C(=O)c2nc3ccc(Cl)cc3[nH]2)CC1 | 102% (inactive) | 0.91 (inactive) | 1.56 | 8900 | 9780 | 0.84 (inactive)
Cc1c(C(=O)N(C)C2CCCCC2)sc2nc3ccc(N)cc3n12 | 121% (inactive) | 0.956 (inactive) | 1.28 | 7660 | 8010 | -0.64 (inactive)
Cc1nc2c(c(=O)[nH]1)CSCC2 | 100% (inactive) | 0.983 (inactive) | 1.6 | 9080 | 9230 | -0.035 (inactive)
CC1(C)Oc2ccc(C#N)cc2[C@H](N2CCCC2=O)[C@H]1O (racemic) | 116% (inactive) | 0.905 (inactive) | 1.25 | 8970 | 9900 | 0.155 (inactive)
